# Reference: the supplement of paper PMC8728848
# Many of the other results were omitted from the sample, so the strongest signals are more common in it than they were.
# B1: OS9 (Arabidopsis thaliana) (protein)
# chain: MRGSHHHHHHGMASMTGGQQMGRDLYDDDDKSRLQIFPAHLVGTFSRNNREPKYKIEFLPEDSPFHPGDNLESMVMLDKHGNRFLCYLPKEEKATSGWTSSQQNISTVMMETQQLVKLKTPDELLQPLSEKCLFRQEGWWSYEFCHQKYVRQLHVEDENKIVQEFFLGTFDPEATAAFNQTVSDASTDASQRYHSHVYTNGTTCDLTGSPAEVEVRFVCAETRAMVTSITELSTCKYALTVQCPTLCKHPLFQLEKPVSHTIHCNAIPVEEDATRNKEEQAVDESPKMIADS
# What was measured:
# Assay in all cases: glycan array binding signal (z-score within array); higher = stronger binding
# Details in all cases: glycan notation: IUPAC condensed, linker removed; mutation: R201A
# [1] = target: GalNAc3S(b1-4)GlcNAc
# How it was run: (§1)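 Columns mapping to the same glycan were averaged after glycan names were converted to IUPAC-condensed notation. The data come from 3228 arrays in the Consortium for Functional Glycomics database, limited to those with an available protein sequence. Binding is reported as a within-array Z-score averaged across arrays of one protein sequence and across linkers.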
# [2] = target: Glc(a1-6)Glc(a1-6)Glc(a1-6)Glc
# How it was run: as §1
# [3] = target: Glc(b1-4)Glc
# How it was run: as §1
# [4] = target: GlcA(b1-3)GlcNAc
# How it was run: as §1
# [5] = target: GlcNAc(b1-2)Man(a1-3)[GlcNAc(b1-2)Man(a1-6)]Man(b1-4)GlcNAc(b1-4)[Fuc(a1-6)]GlcNAc
# How it was run: as §1
# [6] = target: GlcNAc(b1-3)Fuc
# How it was run: as §1
# [7] = target: GlcNAc(b1-3)Gal
# How it was run: as §1
# [8] = target: GlcNAc(b1-3)Gal(b1-4)GlcNAc
# How it was run: as §1
# [9] = target: GlcNAc(b1-3)Gal(b1-4)GlcNAc(b1-2)Man(a1-3)[GlcNAc(b1-3)Gal(b1-4)GlcNAc(b1-2)Man(a1-6)]Man(b1-4)GlcNAc(b1-4)[Fuc(a1-6)]GlcNAc
# How it was run: as §1
# [10] = target: GlcNAc(b1-4)Gal(b1-4)GlcNAc
# How it was run: as §1
# [11] = target: GlcNAc(b1-4)GlcNAc
# How it was run: as §1
# [12] = target: GlcNAc(b1-4)GlcNAc(b1-4)GlcNAc
# How it was run: as §1
# [13] = target: GlcNAc(b1-6)GalNAc
# How it was run: as §1
# [14] = target: GlcNAc6S(b1-3)Gal(b1-4)GlcNAc
# How it was run: as §1
# [15] = target: Kdn(a2-3)Gal(b1-4)[Fuc(a1-3)]GlcNAc
# How it was run: as §1
# [16] = target: Man(a1-2)Man(a1-3)Man
# How it was run: as §1
# [17] = target: Neu5Ac(a2-3)Gal(b1-3)GalNAc(b1-4)[Neu5Ac(a2-3)]Gal(b1-4)Glc
# How it was run: as §1
# [18] = target: Neu5Ac(a2-3)Gal(b1-3)GlcNAc(b1-2)[Neu5Ac(a2-3)Gal(b1-3)GlcNAc(b1-4)]Man(a1-6)[Neu5Ac(a2-3)Gal(b1-3)GlcNAc(b1-2)Man(a1-3)]Man(b1-4)GlcNAc(b1-4)GlcNAc
# How it was run: as §1
# [19] = target: Neu5Ac(a2-3)Gal(b1-3)GlcNAc6S
# How it was run: as §1
# [20] = target: Neu5Ac(a2-3)Gal(b1-4)Glc
# How it was run: as §1
# [21] = target: Neu5Ac(a2-3)Gal(b1-4)GlcNAc(b1-2)Man(a1-3)[Neu5Ac(a2-6)Gal(b1-4)GlcNAc(b1-2)Man(a1-6)]Man(b1-4)GlcNAc(b1-4)GlcNAc
# How it was run: as §1
# [22] = target: Neu5Ac(a2-3)Gal(b1-4)GlcNAc(b1-3)Gal(b1-4)GlcNAc
# How it was run: as §1
# [23] = target: Neu5Ac(a2-3)Gal(b1-4)[Fuc(a1-3)]GlcNAc(b1-3)Gal(b1-4)GlcNAc
# How it was run: as §1
# [24] = target: Neu5Ac(a2-6)Gal(b1-4)GlcNAc(b1-2)Man(a1-6)Man(b1-4)GlcNAc(b1-4)GlcNAc
# How it was run: as §1
# [25] = target: Neu5Ac(a2-6)Gal(b1-4)GlcNAc(b1-3)Gal(b1-4)GlcNAc(b1-3)GalNAc
# How it was run: as §1
# [26] = target: Neu5Ac(a2-6)Gal(b1-4)GlcNAc(b1-6)[Gal(b1-3)GlcNAc(b1-3)]Gal(b1-4)Glc
# How it was run: as §1
binder,measurement,setting,value
B1,glycan array binding signal (z-score),[1],2.29
same,glycan array binding signal (z-score),[2],-1.12
same,glycan array binding signal (z-score),[3],2.1
same,glycan array binding signal (z-score),[4],1.54
same,glycan array binding signal (z-score),[5],0.257
same,glycan array binding signal (z-score),[6],0.403
same,glycan array binding signal (z-score),[7],-0.422
same,glycan array binding signal (z-score),[8],-0.104
same,glycan array binding signal (z-score),[9],2.59
same,glycan array binding signal (z-score),[10],0.805
same,glycan array binding signal (z-score),[11],8.22
same,glycan array binding signal (z-score),[12],0.6
same,glycan array binding signal (z-score),[13],-0.498
same,glycan array binding signal (z-score),[14],-0.224
same,glycan array binding signal (z-score),[15],0.82
same,glycan array binding signal (z-score),[16],0.874
same,glycan array binding signal (z-score),[17],-0.662
same,glycan array binding signal (z-score),[18],-1.14
same,glycan array binding signal (z-score),[19],-0.775
same,glycan array binding signal (z-score),[20],2.08
same,glycan array binding signal (z-score),[21],-0.425
same,glycan array binding signal (z-score),[22],0.1
same,glycan array binding signal (z-score),[23],1.98
same,glycan array binding signal (z-score),[24],-0.225
same,glycan array binding signal (z-score),[25],0.709
same,glycan array binding signal (z-score),[26],-0.933
